a7 integrin act: activators of alpha7 integrin expression for muscular dystrophy. Potency, µM (doses to about 38.3 µM), without a hit: top-dose activation, most hits filed as activators. actives 0.064% (n = 350,000). AID 624291. alpha7betagal myoblasts, beta-gal FDG fluorescence, 48 h;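 also: potency is read from the fitted curve at half-maximal effect; 100% = response of the positive control SU9516; nearly all actives have a fitted effect of over 60% in size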
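Alpha7betagal+/- myoblasts (passage 13) were plated 16-24 hr, then exposed to compounds (1:260 dilution of DMSO stock) for 48 hours at 37C. After MPER lysis, β-galactosidase reporter activity was read as FDG fluorescence (ex 480/em 540) after 30 minutes.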
GALK inhibitor: inhibitors of human galactokinase. P51570. Purified GALK, Kinase-Glo residual ATP luminescence. Potency, µM (series often up to 57.5 µM), inactives show at the highest dose activity change, negative = inhibition, actives largely listed as inhibitors. actives 0.007% (n = 270,000); also: potency is read from the fitted curve at half-maximal effect
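The enzyme phosphorylates galactose (100 uM) using ATP (35 uM); inhibition is detected as higher residual ATP, quantified by bioluminescence after 1 h reaction at room temperature, pH 8.0.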
LDHA block: blocks human lactate dehydrogenase A; purified LDHA, NADH/diaphorase-resazurin fluorescence; hits give low values; P00338; AID 1347041; activity change, % (values are at about 110 or 230 µM); actives 0.15% (n = 480,000); in the data active = activity change below about -30%; inconclusive = mostly about -25% to -30%;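 also: plate controls were DMSO wells for no effect and wells without enzyme for full effect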
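Remaining NADH was detected by diaphorase (0.133 mg/mL) converting 37 µM resazurin to fluorescent resorufin, read at 0 and 20 minutes. The preceding 5-minute room-temperature reaction used 2 nM LDHA, 0.2 mM sodium pyruvate and 0.06 mM NADH at pH 7.4.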
TrxR1 substrate: substrates of rat thioredoxin reductase 1; O89049; purified TrxR1 substrate turnover, NADPH consumption readout; Potency, µM (top dose mostly 114 µM), for the others: top-dose activity change, negative = substrate turnover; actives 0.01% (n = 390,000); AID 588456; also: potency is read from the fitted curve at half-maximal effect; nearly all actives have a fitted effect of over 50% in size
Target sequence (O89049 whole entry, looked up): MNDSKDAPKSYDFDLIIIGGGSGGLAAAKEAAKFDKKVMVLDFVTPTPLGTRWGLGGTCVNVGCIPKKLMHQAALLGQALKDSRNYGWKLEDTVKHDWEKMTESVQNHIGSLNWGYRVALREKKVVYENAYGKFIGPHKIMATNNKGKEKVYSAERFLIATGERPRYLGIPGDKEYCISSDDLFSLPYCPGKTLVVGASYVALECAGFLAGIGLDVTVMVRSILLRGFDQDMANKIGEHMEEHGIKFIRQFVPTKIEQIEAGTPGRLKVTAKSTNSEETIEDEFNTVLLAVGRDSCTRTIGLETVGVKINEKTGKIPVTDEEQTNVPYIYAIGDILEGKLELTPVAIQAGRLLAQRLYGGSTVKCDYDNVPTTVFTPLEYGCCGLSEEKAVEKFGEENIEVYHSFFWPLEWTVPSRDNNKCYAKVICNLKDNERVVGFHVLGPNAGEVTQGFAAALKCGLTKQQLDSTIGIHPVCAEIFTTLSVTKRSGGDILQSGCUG
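Rat TrxR1, dispensed at 90 nM, was prereduced with 400 uM NADPH (final) for 5 min at ~22 deg C, then incubated with compound 15 min before 400 uM selenite. A first-read NADPH fluorescence drop versus no-compound background flagged substrates.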
TrxR1 inh: rat TrxR1 inhibition; O89049; recombinant rTrxR1, NADPH fluorescence consumption, selenite substrate; Potency, µM (doses to about 114 µM), without a hit: top-dose activity change, negative = inhibition, usual class: inhibitors; actives 1% (n = 390,000); AID 588453; also: potency is read from the fitted curve at half-maximal effect; nearly all actives have a fitted effect of over 65% in size
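Rat TrxR1 (90 nM in the dispensed reagent) was pre-reduced with 400 uM NADPH for 5 min at room temperature, then incubated with compound for 15 min. After 400 uM selenite was added, NADPH fluorescence (Ex 340/Em 450 nm) was followed for 8 min.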
PI4K2A inh: inhibitors of human PI4K2A. activity change, negative = inhibition, % at 76.9 µM. purified PI4K2A, ADP-Glo luminescence, 1 h; hits give low values. AID 1346378. Q9BTU6. actives 0.13% (n = 420,000); in the data active = activity change below about -50%; inconclusive = mostly about -30% to -49%;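 also: -100% = wells without enzyme as full effect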
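ADP-Glo luminescence measured ADP generated by PI4K2A enzyme (4 ug/mL before mixing) with 1.2 mM PI substrate (pre-mix) and 300 microM ATP (pre-mix). Tris pH7.5 buffer with MgCl2, Triton X-100; 1 h reaction at ambient temperature.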
Starred values were filed as active, the others as inactive; u = inconclusive; x = no result shown; ! = not confirmed by another sample; [ ] = another dose, or the depositor's remark. Sampled rows, rich in hits. Any-hit rate of the full collection: about 1.1%. Unless noted, calls follow the shape of the dose curve; as a rule, active = well fitted curve in the direction sought with a large enough effect; inconclusive = small, poorly fitted or top-dose-only effect, or another doubt; inactive = no such curve, though single readings can be large; an effect the other way counts as inactive or inconclusive. Unless noted, % is scaled to controls: 0 for no effect and ±100 for the full control effect.

SMILES	a7 integrin act	GALK inhibitor	LDHA block	TrxR1 substrate	TrxR1 inh	PI4K2A inh
Cc1ccsc1C=Nc1ccc(C23CC4CC(CC(C4)C2)C3)cc1	x	x	-0.4	x	x	x
Cc1cc(O)c2c(C)c(CC(=O)NCCc3cccc(F)c3)c(=O)oc2c1	x	x	-0.2	x	x	x
CCOC(=O)c1c(NC(=O)c2nc(SCC)ncc2Cl)sc(C(C)=O)c1C	x	x	-4.9	-1.1%	22.1%	-0.3
O=C(c1ccoc1)N1CCC2(CC1)Oc1ccc(F)cc1C(=O)C21CC(c2ccc(Cl)cc2)=NO1 (stereo unspecified)	13.4%	4.6%	0.3	-9.9%	70.8µM*	-3.5
CCN(CC)c1ccc(NC(=O)c2cc(S(N)(=O)=O)ccc2C)cc1	x	x	-2.6	x	x	x
COC(=O)C1=C(C)NC(C)=C(C(=O)OC)C1c1ccccc1OCc1c(C)no[n+]1[O-]	2.82µM*	4.0%	2.6	6.9%[57.1 µM]	-6.6%[2.29 µM]	-0.5
CN(C)CCCNC(=O)CNc1nc(Cl)nc2nc[nH]c12	x	x	1.9	x	x	x
Cc1onc(C(=O)Nc2sc3c(c2C#N)CCCC3)c1[N+](=O)[O-]	1.8%	-9.7%	-0.8	-3.3%	15.8µM*	2.2
c1ccc2c(c1)NCC1CCCN21 (stereo unspecified)	-8.0%	x	-6.8	-9.2%	79.4µM*	-13.9
COC(=O)CCC1CCCCC12OCCO2 (stereo unspecified)	x	x	17.1	x	x	x
CC1=NN(c2ccccc2)C(=O)/C1=C\c1ccc(Oc2ccc([N+](=O)[O-])cc2[N+](=O)[O-])cc1	-45.7%	2.8%	9.9	1.0%[57.1 µM]	3.98µM*	u
Cc1ccccc1NC(=O)C(=O)c1c[nH]c2ccccc12	x	x	5.4	x	x	x
O=C(COC(=O)c1ccc(Cl)cc1)c1ccc([N+](=O)[O-])cc1	x	x	6.2	x	x	x
C=CCn1c(SCC(=O)N(CC)C2CCS(=O)(=O)C2)nc2scc(-c3ccccc3)c2c1=O (stereo unspecified)	11.8%	x	0.2	-7.6%	44.7µM*	5.4
O=c1cc(-c2ccc(F)cc2)oc2ccc(F)cc12	x	x	0.2	x	x	x
COC(=O)N1CCN(/[N+]([O-])=N/Oc2ccc([N+](=O)[O-])cc2[N+](=O)[O-])CC1	x	x	x	-7.9%	u	x
Clc1cccc(C2Nc3cccc4cccc(c34)N2)c1	u	6.3%	2.3	0.4%	25.1µM*	-3.5
CCN(CC)c1ccc(NC(=S)Nc2ccccc2)cc1	x	x	24.6	x	x	x
C/C=C1\COC(C(=O)NCCOCCO)(C(F)(F)F)C=C1C=C1CCCCC1 (stereo unspecified)	x	x	x	5.0%	1.58µM*	x
NC(=S)N=Nc1ccc(NN=C(N)N)cc1	x	x	18.6	-9.2%	20µM*	-5.2
O=C(Nc1sc2c(c1C(=O)O)CCCCC2)c1ccco1	-18.6%[7.66 µM]	5.5%	-42.1*!	0.4%	-3.6%	0.2
O=C(CCC(=O)Nc1ccc(Cl)cc1Cl)N/N=C/c1ccc([N+](=O)[O-])o1	-55.7%	9.5%	16.2	-5.4%	11.2µM*	-0.7
CN1C(=O)C(O)(CC(=O)/C=C/c2ccco2)c2ccccc21 (stereo unspecified)	9.8%	2.5%	3.3	-4.2%[57.1 µM]	-15.2%[57.1 µM]	-2.8
CC(C)C(C(=O)O)N1C(=O)/C(=C/c2cccn2C)SC1=S (stereo unspecified)	-6.1%	-3.8%	-3.0	-24.2%	9.5%[57.1 µM]	-1.8
CCN(C(=O)c1sc2nc3n(c(=O)c2c1C)CCCCC3)c1ccc(OC)cc1	x	x	0.3	-1.3%	70.8µM*	-7.8
SMILES	a7 integrin act	GALK inhibitor	LDHA block	TrxR1 substrate	TrxR1 inh	PI4K2A inh
COc1cc(C)cc2oc(=O)c(CC(=O)Nc3nc(CC(=O)O)cs3)c(C)c12	x	x	8.3	x	x	x
CC(C)(C)c1ccc(C(=O)Nc2ccc(C=C(C#N)C#N)cc2)cc1	-10.1%	-2.6%	-5.8	-6.6%	3.16µM*	29.2
COc1cc2c(cc1OC)C(C(=O)NC1CC1)C1c3ccccc3CCN1C2=O (stereo unspecified)	22.5%	x	-3.9	-0.5%	1.4%	-4.7
CC(=O)NC(C(=O)O)=C(Cl)Cl	x	x	7.2	x	x	x
Cc1ccccc1Oc1cc(-n2ncc(Cl)c(Cl)c2=O)ncn1	-61.8%	-5.6%	-8.3	3.4%	0.794µM*	-5.9
CCOc1ccc(NC(=O)CCCn2c(=O)c3cccn3c3ccccc32)cc1	x	x	-31.2*	x	x	x
NC(=S)Nc1cccc(Br)c1	x	x	0.1	x	x	x
Cc1ccc(NCCC(=O)c2cccc([N+](=O)[O-])c2)c(C)c1	-42.6%	0.0%	0.4	2.2%[57.1 µM]	3.16µM*	6.3
Fc1ccccc1CNC1C2CC3CC(C2)CC1C3 (stereo unspecified)	x	x	1.0	x	x	x
O=C(CCl)N(Cc1ccccc1)c1ccccc1	-58.8%	-1.7%	1.5	1.1%	u	4.5
O=C(OCc1ccc(F)cc1)c1cccc(S(=O)(=O)N2CCCCC2)c1	x	x	8.1	x	x	x
COc1cc(C2CC(c3cccs3)=NN2C(=O)CCl)ccc1OC(F)F (stereo unspecified)	-74.5%	-10.9%	-5.4	6.4%	7.94µM*	15.8
CC1=CC(=NOC(=O)c2cccc([N+](=O)[O-])c2)C=C(C)C1=O	-39.1%	-0.4%	9.5	-1.0%	10µM*	5.9
O=C1/C(=C/C=C/c2ccco2)SC(=S)N1c1ccc(O)cc1	6.5%	-1.0%	1.0	-3.6%	35.5µM*	-19.4
O=C(NC1CCCCC1)c1ccc(CS(=O)(=O)Cc2ccccc2F)o1	-11.6%	1.0%	3.0	-7.5%	-24.5%	-5.5
CCCCn1nc(C(=O)Nc2cc(C(=O)O)ccc2C)c2ccccc2c1=O	x	x	0.5	x	x	x
COC(=O)CN1C(=O)S/C(=C/c2cc(C)n(C)c2C)C1=O	-1.1%	-6.8%	0.1	3.3%[57.1 µM]	-20.6%[57.1 µM]	-9.0
CC(C)c1nnc(NC(=O)c2cc(=O)c3cc(Cl)ccc3o2)s1	x	x	-0.8	x	x	x
COc1ccccc1NC(=O)CN1CCN(CC(=O)Nc2cc(C)ccc2OC)CC1	-19.0%	0.6%	0.2	0.8%	8.8%	-1.8
CCN(CC)c1ccc(C(=C2C=CC(=[N+](CC)CC)C=C2)c2cc(S(=O)(=O)O)ccc2S(=O)(=O)[O-])cc1	x	x	x	x	x	-51.1*
O=C(CCl)Nc1cn(-c2ccccc2)nc1-c1ccccc1	-74.9%	1.4%	-0.6	4.0%	12.6µM*	-0.2
O=[N+]([O-])c1c(NCCO)cc(N2CCC3(CC2)OCCO3)c2nonc12	13.1%	1.4%	-5.7	-16.7%	-7.1%	-0.4
CCOC(=O)N1CCN([N+]([O-])=NOc2cc(O/N=[N+](\[O-])N(C)C)c([N+](=O)[O-])cc2[N+](=O)[O-])CC1	x	x	x	-17.4%	28.2µM*	x
Cc1cccc(NCCC(=O)c2ccc([N+](=O)[O-])cc2)c1C	-46.1%	0.8%	2.5	0.3%	4.47µM*	21.0
CCCc1cc(=O)oc2c(C)c(OC(C)C(=O)NCCCn3ccnc3)ccc12 (stereo unspecified)	x	x	-33.2*	x	x	x
CCN(CC)c1ccc(C=Nc2ccc(Nc3ccccc3)cc2)cc1	x	x	-1.8	x	x	x
